Assay results from PubChem BioAssay (NCATS).
Records with an inconclusive call do not appear. Active and inactive are the calls of the source. The call rests on the fitted dose curve; in most records, active means well fitted curve in the direction sought with a large enough effect; inconclusive means small, poorly fitted or top-dose-only effect, or another doubt; inactive means no such curve, though single readings can be large; an effect the other way counts as inactive or inconclusive.

Experiments:
[1] = target: Cytochrome P450 3A4 (Homo sapiens) (UniProt P08684); experiment: qHTS Assay for Inhibitors and Substrates of Cytochrome P450 3A4 (AID 884); further: nearly all actives have a fitted effect of over 50% in size
Chain of Cytochrome P450 3A4 (Homo sapiens) (P08684 whole entry, looked up): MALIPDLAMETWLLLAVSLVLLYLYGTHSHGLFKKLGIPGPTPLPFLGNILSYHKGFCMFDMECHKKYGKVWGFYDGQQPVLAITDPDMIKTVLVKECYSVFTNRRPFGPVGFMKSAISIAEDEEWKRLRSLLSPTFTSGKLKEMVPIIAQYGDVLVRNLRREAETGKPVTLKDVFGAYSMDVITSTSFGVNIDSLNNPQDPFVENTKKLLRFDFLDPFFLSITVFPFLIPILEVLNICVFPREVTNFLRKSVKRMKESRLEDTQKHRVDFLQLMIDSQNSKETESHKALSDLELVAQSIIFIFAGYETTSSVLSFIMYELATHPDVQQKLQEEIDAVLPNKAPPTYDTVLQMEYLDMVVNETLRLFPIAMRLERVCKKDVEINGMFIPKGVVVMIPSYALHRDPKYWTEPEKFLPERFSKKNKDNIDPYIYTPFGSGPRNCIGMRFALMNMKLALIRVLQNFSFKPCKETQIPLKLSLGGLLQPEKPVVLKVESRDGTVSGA
How it was run: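 Luminescent readout of luciferin produced by CYP3A4 (20 nM) dealkylation of Luciferin-PPXE, 25 uM (its KM). NADPH-driven reaction ran 60 min at RT after 10 min compound preincubation; data scaled to 57 uM ketoconazole as 100% inhibition.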

[2] = Confirmation and Secondary Assay for Modulators of Hemoglobin Beta Chain Splicing at IVS2 654 locus (AID 910);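 further: HeLa cells stably carrying EGFP split by mutant beta-globin IVS2-654 intron; per-well total GFP intensity by laser scanning cytometry after 2-day treatment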
How it was run: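 Readout: per-well total peak green fluorescence (488 nm ex, 500–520 nm em) from objects 5–250 µm, reflecting correct splicing of an EGFP-654 reporter. Compounds were applied for 2 days at 37 °C to overnight-plated HeLa EGFP-654 cells; controls were DMSO and 500 nM IVS2-654 PNA.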

[3] = Confirmation and Secondary Assay for Modulators of Hemoglobin Beta Chain Splicing at IVS2 705 locus (AID 930);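 further: HeLa cells stably expressing the EGFP-705 splicing reporter; GFP fluorescence per well restored by corrected splicing of the IVS2-705 intron in EGFP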
How it was run: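 HeLa EGFP-705 reporter; 500 cells/well, o/n 37C 5% CO2; cpd 2 d; 488 ex/500-520 em laser scan; total peak GFP intensity/well. Ref: 500 nM […] antisense PNA.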

[4] = target: ATP-dependent 6-phosphofructokinase (Trypanosoma brucei brucei) (UniProt O15648); experiment: qHTS Assay to Find Inhibitors of T. brucei phosphofructokinase: hit validation (AID 492961);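 further: luminescence reports ADP formed as PFK phosphorylates fructose-6-phosphate with ATP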
Chain of ATP-dependent 6-phosphofructokinase (Trypanosoma brucei brucei) (O15648 whole entry, looked up): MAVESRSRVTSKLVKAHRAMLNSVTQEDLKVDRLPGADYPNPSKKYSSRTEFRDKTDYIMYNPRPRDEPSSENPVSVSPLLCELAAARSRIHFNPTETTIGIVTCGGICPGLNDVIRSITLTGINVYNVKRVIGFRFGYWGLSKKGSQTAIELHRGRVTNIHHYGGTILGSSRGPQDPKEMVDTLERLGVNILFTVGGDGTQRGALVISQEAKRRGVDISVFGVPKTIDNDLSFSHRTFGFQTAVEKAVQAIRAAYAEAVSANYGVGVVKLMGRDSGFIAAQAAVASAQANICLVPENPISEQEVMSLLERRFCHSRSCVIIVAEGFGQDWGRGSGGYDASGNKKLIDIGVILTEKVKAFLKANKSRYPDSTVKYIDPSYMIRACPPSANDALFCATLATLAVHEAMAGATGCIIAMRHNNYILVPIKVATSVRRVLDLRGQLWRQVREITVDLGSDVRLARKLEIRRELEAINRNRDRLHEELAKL
How it was run: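 ADP-Glo luminescence read-out of ADP formed by 1.25 nM PFK from 0.1 mM ATP and 0.5 mM F6P (TEA pH 8.0, 45 min, RT). Compounds titrated; activity normalized to no-enzyme and full-enzyme controls.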

7G8 = experiment: qHTS profiling for inhibitors of Plasmodium falciparum proliferation (AID 504749); further: nearly all actives have a fitted effect of over 60% in size; further: potency means the concentration at half of the fitted maximal effect; conditions: P. falciparum in erythrocytes, SYBR Green DNA, 72 h; series mostly up to 12.8 µM
How it was run: (§1)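 SYBR Green fluorescence of parasite DNA, read after lysis and overnight dark incubation, measured growth over 72 h in erythrocyte culture at 0.3% parasitemia and 2.5% hematocrit. Data normalised to DMSO and 0.29 uM artemisinin, with plate-drift correction.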

ATS95 = experiment: as above; conditions: P. falciparum in erythrocytes, SYBR Green DNA, 72 h; series mostly up to 12.8 µM
How it was run: as §1

CP203 = experiment: as above; conditions: P. falciparum in erythrocytes, SYBR Green DNA, 72 h; series mostly up to 12.8 µM
How it was run: as §1

CP215 = experiment: as above; conditions: P. falciparum in erythrocytes, SYBR Green DNA, 72 h; series mostly up to 12.8 µM
How it was run: as §1

CP260 = experiment: as above; conditions: P. falciparum in erythrocytes, SYBR Green DNA, 72 h; series mostly up to 12.8 µM
How it was run: as §1

CP266 = experiment: as above; conditions: P. falciparum in erythrocytes, SYBR Green DNA, 72 h; series mostly up to 12.8 µM
How it was run: as §1

ICS = experiment: as above; conditions: P. falciparum in erythrocytes, SYBR Green DNA, 72 h; series mostly up to 12.8 µM
How it was run: as §1

P94_40 = experiment: as above; conditions: P. falciparum in erythrocytes, SYBR Green DNA, 72 h; series mostly up to 12.8 µM
How it was run: as §1

W2 = experiment: as above; conditions: P. falciparum in erythrocytes, SYBR Green DNA, 72 h; series mostly up to 12.8 µM
How it was run: as §1

[5] = S16 Schwann cell PMP22 intronic element firefly luciferase assay (AID 624032); further: nearly all actives have a fitted effect of over 30% in size
How it was run: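 Luciferase reporter of PMP22 intronic-element expression in stably transfected S16 rat Schwann cells, read by ONE-Glo luminescence after 24 h compound exposure at 37 C. Activity scaled between DMSO (0%) and positive-control PTC124; concentration-effect curves quality-classified.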

[6] = target: Cytochrome P450 3A4 (Homo sapiens) (UniProt P08684); experiment: qHTS Assay for Activators of Cytochrome P450 3A4 (AID 885); further: nearly all actives have a fitted effect of over 65% in size
How it was run: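 Using 20nM recombinant human CYP3A4 in potassium phosphate (200mM), substrate Luciferin-PPXE at 25uM, luminescent luciferin detection followed a 60-min RT NADPH reaction; data scaled to 57 uM ketoconazole.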

Measured: Potency

NC(C(=O)O)[C@@H]1CC(Cl)=NO1 (some centres not stated)
active: 7G8 0.631 µM | ATS95 1 µM | CP203 3.38 µM | CP215 3.01 µM | CP260 0.891 µM | CP266 3.79 µM | ICS 0.891 µM | P94_40 1.12 µM | W2 0.849 µM
inactive: [1] | [2] | [3] | [4]

NCC1CCC(N)C(O[C@@H]2C(O)[C@H](O[C@H]3OC(CO)C(O)C(N)C3O)[C@@H](N)C[C@H]2N)O1 (some centres not stated)
inactive: [1] | [2] | [3] | [4] | ATS95 | CP203 | CP215 | CP260 | CP266 | ICS | P94_40

CC1(C)SC2C(N3C(=O)C(c4ccccc4)NC3(C)C)C(=O)N2C1C(=O)O (configuration not stated)
inactive: [1] | [2] | [3] | [4] | [5] | 7G8 | ATS95 | CP203 | CP215 | CP260 | CP266 | ICS | P94_40 | W2

C[C@]12CCC(=O)C=C1CCC1C2C(=O)C[C@]2(C)C1CC[C@]2(O)C(=O)CO (some centres not stated)
inactive: [1] | [2] | [3] | [4] | [5] | 7G8 | ATS95 | CP203 | CP215 | CP260 | CP266 | ICS | P94_40 | W2

C[C@]12C=CC(=O)C=C1CCC1C2C(O)C[C@]2(C)C1CC[C@]2(O)C(=O)CO (some centres not stated)
inactive: [6] | [2] | [3] | [4] | 7G8 | ATS95 | CP203 | CP215 | CP260 | CP266 | ICS | P94_40 | W2

CC(C)=CCC[C@](C)(O)C1CC=C(C)CC1 (some centres not stated)
inactive: [2] | [3] | [4] | [5] | 7G8 | ATS95 | CP203 | CP215 | CP260 | ICS | P94_40 | W2

CC1CCC(C(C)C)C(=O)C1 (configuration not stated)
inactive: [1] | [2] | [3] | [4] | [5] | 7G8 | ATS95 | CP203 | CP215 | CP260 | CP266 | ICS | P94_40 | W2

CC[C@@]12CCCN3CCc4c(n(c5ccccc45)[C@](O)(C(=O)OC)C1)C32 (some centres not stated)
inactive: [2] | [3] | [4] | [5] | ATS95 | CP203 | CP215 | CP260 | CP266 | P94_40

CC(C)C1CCC(C(=O)NC(Cc2ccccc2)C(=O)O)CC1 (configuration not stated)
inactive: [1] | [2] | [3] | [4] | 7G8 | ATS95 | CP203 | CP215 | CP260 | ICS | W2

CC1C2CCC3C4CC=C5CC(N(C)C)CC[C@@]5(C)C4CC[C@@]32CN1C (some centres not stated)
inactive: [1] | [2] | [3] | [4] | [5] | ATS95 | CP203 | CP215 | CP266 | ICS | P94_40

CC(=O)O[C@@]1(C(C)=O)CCC2C3CC(C)C4=CC(=O)CC[C@@]4(C)C3CC[C@]21C (some centres not stated)
active: 7G8 7.94 µM | P94_40 12.6 µM
inactive: [6] | [2] | [3] | [4] | CP203 | CP215 | CP266 | W2

COc1ccc2cc1Oc1ccc(cc1)CC1c3c(cc4c(c3Oc3cc5c(cc3OC)CCN(C)C5C2)OCO4)CCN1C (configuration not stated)
active: 7G8 2.24 µM | ATS95 4.47 µM | CP203 12 µM | CP260 4.47 µM | ICS 2.82 µM | P94_40 8.91 µM | W2 1.9 µM
inactive: [2] | [3]

N[C@@H]1C(O)OC(CO)C(O)C1O (some centres not stated)
inactive: [1] | [2] | [3] | [5] | 7G8 | ATS95 | CP260 | CP266 | ICS | W2

CC(=O)[C@]1(O)CCC2C3C=C(Cl)C4=CC(=O)C5CC5[C@@]4(C)C3CC[C@]21C (some centres not stated)
inactive: [3] | [5] | ATS95 | CP203 | CP215 | CP260 | CP266 | ICS | P94_40 | W2
